About 970 (42%) of roughly 2,300 compounds were called active. Rule as the data show it: active = inhibition above about 4.5%; inactive = the rest. The set was probably picked from earlier hits. Not all results are given here.
Each compound was assayed on Methionine sulfoxide reductase A (Bos taurus) (assay: methionine sulfoxide reductase A inhibition – biochemical, absorbance, bovine, HTS, confirmation (AID 651822;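 also: coupled to thioredoxin reductase with NADPH and selenocystamine and DMSO as substrate; 0% = vehicle only and 100% = full effect of reference inhibitor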)). Details: purified bovine MsrA, absorbance read-out; at 15.5 µM; stronger effect = higher value.

| Structure (SMILES) | inhibition |
| --- | --- |
| CCc1nnc(NS(=O)(=O)c2ccc(NC(=S)NC(=O)/C=C/c3cccs3)cc2)s1 | 4.14% (inactive) |
| Cc1n[nH]c(=O)nc1N/N=C/c1cccs1 | 3.61% (inactive) |
| Cc1ccc(C(=O)N/N=C/c2sc(=O)n(Cc3cccc(C(=O)O)c3)c2Cl)cc1 | 6.35% (active) |
| CCOc1ccc2[nH]c(C(=O)N/N=C/c3cccc(OC)c3OC)cc2c1 | 3% (inactive) |
| O=C(N/N=C/c1ccc2c(c1)OCO2)c1ccc(Cn2cc([N+](=O)[O-])cn2)o1 | 4.56% (active) |
| Cc1ccc(N2C(=O)CN=C2Nc2nc(C)cc(C)n2)cc1 | 4.56% (active) |
| Cc1ccc(N2CCN(C3=NC(=O)/C(=C\c4cccs4)S3)CC2)cc1 | 1.26% (inactive) |
| NC(=O)c1ccc(Nc2ccc3c(c2)CCC3)c([N+](=O)[O-])c1 | 12% (active) |
| COc1ccc(C(=O)CSc2nc(C)cc(C)n2)cc1[N+](=O)[O-] | 7.55% (active) |
| Oc1ccc(/C=N/Nc2ccc(C(F)(F)F)cn2)cc1O | 4.15% (inactive) |
| CCOC(=O)c1c(C(C#N)C#N)cc(C)nc1C | 5.34% (active) |
| CNC(=O)/C(=C\C=C\c1ccccc1)NC(=O)c1ccc([N+](=O)[O-])cc1 | 4.89% (active) |
| CCn1cc(/C=C(\NC(=O)c2ccc(C)cc2)C(=O)NCCN2CCOCC2)c2ccccc21 | 1.62% (inactive) |
| Cc1ccc(S(=O)(=O)Nc2nc(C)cc(N/N=C/c3ccc(O)cc3)n2)cc1 | 4.89% (active) |
| CC(C)Oc1c(Br)cc(Br)cc1/C=N/NC(N)=S | 6.46% (active) |
| CSc1ccc(/C=C2\NC(=O)NC2=O)cc1 | 3.93% (inactive) |
| COc1ccc(C2/C(=C(/O)c3ccccc3)C(=O)C(=O)N2C)c(OC)c1 (centres undefined) | 1.16% (inactive) |
| COc1cccc(C2=CC(=O)C[C@H](c3ccc(F)cc3)C2)c1OC | 1.12% (inactive) |
| O=Cc1cn(-c2ccccc2)nc1-c1ccccn1 | 5.38% (active) |
| Clc1cccc(-c2nc3nc4ccccc4nc3n2Cc2ccco2)c1 | 1.65% (inactive) |
| CCOc1cc(/C=C2\SC(N3CCCCC3)=NC2=O)ccc1O | 2.79% (inactive) |
| COc1ccc(C2=NS(=O)(=O)N(C)C(C(=O)N3CCCCC3)=C2)cc1 | 3.33% (inactive) |
| CCOc1cc(/C=N/NC(=O)c2ccc(CSc3nncn3C)cc2)ccc1OCC(=O)N1CCOCC1 | 3.67% (inactive) |
| CC(=O)c1sc2nc(SCC(=O)N3CCCCC3)[nH]c(=O)c2c1C | 4.28% (inactive) |
| CC(Nc1ccc([N+](=O)[O-])cc1[N+](=O)[O-])c1ccccc1 (centres undefined) | 32.3% (active) |

| Structure (SMILES) | inhibition |
| --- | --- |
| CC(=O)N1N=C(c2ccncc2)OC1(Cc1ccccc1)Cc1ccccc1 | 9.69% (active) |
| COc1ccc(/C=N\NC(=O)c2sc(N)nc2C)cc1OC | 6.13% (active) |
| O=C(CNC(=O)c1cccnc1)N/N=C/c1cc(Br)c(O)c(Br)c1 | 4.48% (inactive) |
| COc1cc2cc(C(=O)N/N=C/c3cccc(OC)c3OC)[nH]c2cc1OC | 5.26% (active) |
| Cc1ccc(S(=O)(=O)N(C)c2ccc(OCC(=O)OCc3ccc(C#N)cc3)cc2)cc1 | 5.74% (active) |
| COc1ccc(CC(=O)c2ccc(O)cc2O)cc1OC | 4.03% (inactive) |
| O=C(O)c1cccc(NC(=S)N/N=C/c2c[nH]c3ccccc23)c1 | 5.97% (active) |
| COc1ccc(S(=O)(=O)c2c[nH]c(=S)[nH]c2=O)cc1Cl | 2.06% (inactive) |
| COc1ccc(/C=C2\SC(=O)N(CCC(=O)NC3CCS(=O)(=O)C3)C2=O)cc1 (centres undefined) | 5.86% (active) |
| COc1ccc(/C=C/C(=O)Nc2cccnc2)cc1OC | 4.72% (active) |
| O=C(Nc1ccc(C(=O)O)cc1)/C(=C/c1ccc([N+](=O)[O-])cc1)NC(=O)c1ccccc1 | 2.84% (inactive) |
| CCOc1ccc(/C=C(/C#N)c2nnc(N3CCOCC3)n2-c2ccccc2)cc1OC | 2.86% (inactive) |
| CCN(CC)c1ccc(/C=N/NC(=O)CNC(=O)c2cccs2)cc1 | 3.57% (inactive) |
| O=C(O)c1ccc(N/N=C/c2ccc3ncccc3c2)cc1 | 7.49% (active) |
| CC(=O)c1ccc(N2CCN(C(=O)c3ccc4nc[nH]c4c3)CC2)cc1 | 3.02% (inactive) |
| CCc1nnc(NC(=O)/C=C/c2ccc(C)o2)s1 | 6.27% (active) |
| S=c1[nH]nc(-c2ccccc2)n1/N=C/c1c[nH]c2ccccc12 | 2.93% (inactive) |
| Cc1occc1C(=O)N/N=C/c1ccc(-c2cccc([N+](=O)[O-])c2)o1 | 3.63% (inactive) |
| Cc1cc(C(=O)N/N=C/c2ccc(N3CCOCC3)cc2)c(C)o1 | 3.45% (inactive) |
| CCOc1cc(/C=N/NC(=O)c2c(C)nc3ccc(Cl)cn23)ccc1O | 4.5% (inactive) |
| CCOC(=O)C/C(C)=N\Nc1ccc([N+](=O)[O-])cc1[N+](=O)[O-] | 9.34% (active) |
| O=C(N/N=C/c1ccco1)c1ccc(C(=O)N/N=C/c2ccco2)o1 | 10.6% (active) |
| CCOC(=O)C(C)n1cnc2scc(-c3ccc(C)c(C)c3)c2c1=O (centres undefined) | 5.16% (active) |
| O=C(Cc1ccccn1)c1ccc(O)cc1O | 2.96% (inactive) |
| Cc1ccccc1C(CC(=O)c1cccs1)C(C#N)C#N (centres undefined) | 2.52% (inactive) |

| Structure (SMILES) | inhibition |
| --- | --- |
| O=S1(=O)N=C(N(CCO)/N=C/c2ccccc2F)c2ccccc21 | 2.79% (inactive) |
| CCCc1nc(SCC(=O)N2CCCC2)c2c(=O)n(C)c(=O)n(C)c2n1 | 4.83% (active) |
| COc1ccc(/C=C(/NC(=O)c2ccco2)C(=O)Nc2ccc(C(C)=O)cc2)cc1 | 5.97% (active) |
| O=C(O)c1ccc(N/N=C/c2cn(-c3ccccc3)nc2-c2cccs2)cc1 | 5.22% (active) |
| CCN(CC)C(=O)c1sc(NC(=O)c2ccco2)c(C#N)c1C | 3.8% (inactive) |
| Cc1cc(C)nc(S/C=C/C(=O)c2ccccc2)n1 | 4.29% (inactive) |
| CC(=O)c1ccc(N2CCN(CC(=O)Nc3ccccc3N3CCOCC3)CC2)cc1 | 1.04% (inactive) |
| NC(=S)N/N=C/c1ccc([N+](=O)[O-])cc1 | 4.55% (active) |
| Cc1c(C(=O)N2CCCc3ccccc32)oc2ccccc12 | 7.55% (active) |
| COc1cc(C2C(C(=O)c3sc(C)nc3C)=C(O)C(=O)N2CCN(C)C)cc(OC)c1OC (centres undefined) | 9.08% (active) |
| Nc1nnnn1CC(=O)N/N=C/c1ccc(-c2cccc(Cl)c2)o1 | 3.45% (inactive) |
| CCOC(OCC)c1ccc(/C=C\c2nccc(N)n2)cc1 | 3.39% (inactive) |
| COc1ccccc1-c1n[nH]c2c1[C@H](C)CC[C@H]2C(C)C | 8.12% (active) |
| COC(=O)/C(C#N)=C/c1occc1C | 4.58% (active) |
| Cc1oc2c(c1C(=O)N1CCOCC1)C(=O)c1ccccc1C2=O | 15.3% (active) |
| CC1CCCCN1S(=O)(=O)c1ccc(C(=O)Nc2nnc(-c3cccs3)o2)cc1 (centres undefined) | 2.45% (inactive) |
| Cc1ccc(Cl)cc1-c1ccc(/C=N/n2cnnc2)o1 | 3.18% (inactive) |
| COc1ccc(-c2ccc(Nc3ccc(S(=O)(=O)N4CCCC4)cc3)nn2)cc1OC | 4.64% (active) |
| COc1ccc(/C=N/Nc2cc(N3CCOCC3)nc(C)n2)c(OC)c1 | 5.31% (active) |
| Cc1cccc(-n2c(O)c(C=Nc3ccccc3N)c(=O)[nH]c2=O)c1 | 3.07% (inactive) |
| O=C(Oc1c(-c2ccco2)oc2ccccc2c1=O)c1cccnc1 | 4.83% (active) |
| Cc1ccc(-c2ccc(/C=C(\C#N)C(N)=S)o2)c([N+](=O)[O-])c1 | 2.76% (inactive) |
| Cc1cc(C(=O)N/N=C/c2ccc(O)c([N+](=O)[O-])c2)c(C)n1-c1ccc(F)cc1 | 4.12% (inactive) |
| C/C(=N\Nc1ccc(S(N)(=O)=O)cc1[N+](=O)[O-])c1cccs1 | 1.79% (inactive) |
| Cc1cccc2cc(C#N)c(N3CCCC3)nc12 | 7.09% (active) |

| Structure (SMILES) | inhibition |
| --- | --- |
| COc1ccccc1C(=O)N/C(=C/c1ccc2c(c1)OCO2)C(=O)Nc1cccc(C(=O)O)c1 | 3.23% (inactive) |
| O=C(CNC(=O)C1COc2ccccc2O1)N/N=C/c1cc(Br)c(O)c(Br)c1 (centres undefined) | 7.08% (active) |
| CC(=O)Nc1ccc(S(=O)(=O)Oc2ccc(/C=N/N=C3/NC(=O)C(CC(=O)O)S3)cc2)cc1 (centres undefined) | 2.79% (inactive) |
| O=C(N/N=C/C=C/c1ccco1)c1cccs1 | 7.55% (active) |
| COc1ccc(/C=C2\N=C3CCCN3C2=O)cc1 | 2.42% (inactive) |
| C=CCNC(=S)N/N=C/c1ccc(C)s1 | 5.29% (active) |
| Cc1ccc(CC2(C)C(=O)Nc3ccc(OC(F)(F)F)cc32)cc1 (centres undefined) | 8.12% (active) |
| COc1cccc(/C(C)=N/Nc2ncc(Cl)cc2Cl)c1 | 5.95% (active) |
| O=C1/C(=C\Nc2ccccc2)CCN1c1ncccn1 | 6.98% (active) |
| CC(=O)Nc1ccc(/C=N/NC(=O)c2cccs2)cc1 | 3.39% (inactive) |
| Cc1c(C=O)c2ccccn2c1C(=O)c1ccncc1 | 4.31% (inactive) |
| O=C(Nc1cccc(F)c1)c1coc(=O)c(Br)c1 | 4.61% (active) |
| C(=N/Nc1cc(N2CCOCC2)nc(N2CCOCC2)n1)/c1ccccc1 | 2.4% (inactive) |
| CC(/C=N/NC(=O)c1ccncc1)=C\c1ccco1 | 6.11% (active) |
| Cc1ccc(Nc2ccc(C(N)=O)cc2[N+](=O)[O-])cc1 | 5.43% (active) |
| COCCNC(=S)N/N=C/c1c(C)[nH]c2ccccc12 | 4.03% (inactive) |
| CN1CCN(CCC(=O)N/N=C/C=C2\N(C)c3ccccc3C2(C)C)CC1 | 4.4% (inactive) |
| COc1ccc(/C=N/n2nnnc2N)cc1OC | 2.84% (inactive) |
| COc1ccc(/C=C/C(=O)NC(=S)N2CCCC(C(N)=O)C2)cc1 (centres undefined) | 6.19% (active) |
| Cc1ccc(/C=N/NC(=S)NC2CCCCC2)o1 | 4.23% (inactive) |
| CN(c1ccccc1)S(=O)(=O)c1ccc2[nH]c(=O)[nH]c2c1 | 9.47% (active) |
| CC(N=Cc1nc(-c2ccccc2)oc1O)c1ccccc1 (centres undefined) | 3.02% (inactive) |
| CS(=O)(=O)c1ccc2nc(NC(=O)c3ccc(Cl)nc3)sc2c1 | 4.5% (inactive) |
| COc1ccc(OC)c(C2C3=C(N=c4s/c(=C\c5cccc(O)c5)c(=O)n42)c2ccccc2CC3)c1 (centres undefined) | 3.18% (inactive) |

— PubChem BioAssay AID651822 (The Scripps Research Institute Molecular Screening Center, 2012)
